Values quoted from earlier work in PubChem BioAssay AID977611.
Where a name gives a salt, the structure may show the parent alone. Screen size: about 3,900 compounds; about 3,900 (100%) were called active. The limit is not given here; nearly all actives have Kd up to about 4200 µM. So high a share suggests a set chosen from earlier hits. The list shows a part of the results. Numbered stars: 1 amine (or outer) side, 2 acyl side, 3 side chain; on linkers, the order of the positions; unused ones are H or OH. Starred links: 1 amine or outer side, 2 acyl side, 3 side chain; linkers in the order of their positions; H or OH if unused. Where a SMILES comes first, the peptide text is derived from it. Non-standard residues stand in square brackets, D forms with d. Square brackets hold non-standard residues; d marks the D form. Residues, ends and D or L forms follow the SMILES beside them. Peptide text beside a SMILES is read from it. [ ]: non-standard residue; d: D form. * marks the point of attachment. X1 = O=C([C@H](Cc1ccc(O[P+](O)(O)O)cc1)N[*:1])[*:2]; Lys(Me3) = C[N+](C)(C)CCCC[C@H](N)C(=O)O; Orn(CH(NH2)2) = NC(N)NCCC[C@H](N)C(=O)O; Tfa = O=C(C(F)(F)F)*

Assay: PubChem AID 977611
Details: PDB protein-ligand complexes, literature Kd

Molecule: O=c1[nH]cnc2cc3nc(NCc4cccs4)[nH]c3cc12
- Kd (protein: Queuine tRNA-ribosyltransferase TGT, PDB entry 4q4q): 1640 nM (active)

Molecule: N#C/C(=C\c1ccncc1)C(=O)NCc1ccccc1
- Kd (protein: RIO-type serine/threonine-protein kinase Rio1, PDB entry 4jin): 2280 nM (active)

Molecule: C[C@@H](O)[C@H](N)C(=O)N[C@@H](CCCC[N+](C)(C)C)C(=O)N[C@@H](CCC(N)=O)C(=O)O (H-Thr-[Lys(Me3)]-Gln-OH)
- Kd (protein: Os05g0196500 protein, PDB entry 4igq): 30100 nM (active)

Molecule: C[N+](C)(C)CCCC[C@H](N)C(=O)N[C@@H](CCC(N)=O)C(=O)O (H-[Lys(Me3)]-Gln-OH)
- Kd (protein: Polycomb protein EED, PDB entry 3k26): 400000 nM (active)

Molecule: CSCC[C@H](NC(=O)[C@H](CC(C)C)NC(=O)CNC(=O)[C@@H](NC(=O)[C@H](CC(N)=O)NC(=O)[C@H](CCC(=O)O)NC(=O)[C@H](Cc1ccc(O[P+](O)(O)O)cc1)NC(=O)[C@@H](N)C(C)C)C(C)C)C(=O)O (H-V[X1]ENVGLM-OH)
- Kd (protein: Grb2 SH2 domain, pY-Clamp Ptpn11_pY580, PDB entry 4jmg): 1.5 nM (active)

Molecule: H-TFKEVANAVKISASLM-OH
- Kd (protein: Calmodulin, PDB entry 2mg5): 700 nM (active)

Molecule: H-IGTDKELSDLLDFSAMFS-OH
- Kd (protein: eTAFH domain of AML1-ETO, PDB entry 2knh): 7000 nM (active)

Molecule: CC[C@H](C)[C@H](NC(=O)[C@H](CC(=O)O)NC(=O)[C@H](Cc1ccccc1)NC(=O)[C@H](CC(C)C)NC(=O)[C@H](CC(=O)O)NC(=O)CNC(=O)[C@@H](NC(=O)[C@@H](NC(=O)[C@H](CCCCN)NC(=O)[C@H](CC(C)C)NC(=O)[C@H](CCCNC(N)N)NC(=O)[C@H](CCCNC(N)N)NC(=O)[C@H](CO)NC(=O)[C@H](CC(C)C)NC(=O)[C@H](CC(N)=O)NC(=O)[C@H](CCC(=O)O)NC(=O)[C@H](CCSC)NC(=O)[C@@H](N)[C@@H](C)O)C(C)C)[C@@H](C)O)C(=O)N[C@@H](CCSC)C(=O)O (H-TMENLS[Orn(CH(NH2)2)][Orn(CH(NH2)2)]LKVTGDLFDIM-OH)
- Kd (protein: M11, the BCL-2 Homolog of Murine Gamma-herpesvirus 68, PDB entry 3bl2): 1580 nM (active)

Molecule: O=C(O)C1(O)C[C@@H](O)C(O)[C@H](O)C1 (some centres not stated)
- Kd (protein: 3-dehydroquinate dehydratase (K170M mutation), PDB entry 4iuo): 230000 nM (active)
- Kd (protein: 3-dehydroquinate dehydratase, PDB entry 4gui): 230000 nM (active)

Molecule: OC[C@H]1O[C@@H](Oc2ccc3c(c2)Oc2cc(O)ccc2N3)[C@H](O)[C@@H](O)[C@H]1O
- Kd (protein: PA-I galactophilic lectin, PDB entry 4lk7): 9100 nM (active)

Molecule: CC(C)(C)OC(=O)N1CC(NC2NC(=O)c3cccnc3N2)C1 (configuration not stated)
- Kd (protein: PLASMINOGEN ACTIVATOR INHIBITOR 1, PDB entry 4aqh): 290 nM (active)

Molecule: Cc1nn(C)c2sc(C(=O)O)cc12
- Kd (protein: Pantothenate synthetase (T2A, E77G mutation), PDB entry 4fzj): 700000 nM (active)

Molecule: CC(C)[C@H](NC(=O)[C@H](CO)NC(=O)[C@H](CCC(=O)O)NC(=O)[C@@H](N)CC(N)=O)C(=O)N[C@@H](CC(=O)O)C(=O)N[C@@H](Cc1ccc(O[P+](O)(O)O)cc1)C(=O)N[C@@H](CCCNC(N)N)C(=O)N[C@@H](C)C(=O)O (H-NESVD[X1][Orn(CH(NH2)2)]A-OH)
- Kd (protein: E3 ubiquitin-protein ligase CBL, PDB entry 3bux): 2360 nM (active)

Molecule: CC(C)[C@H](NC(=O)[C@H](C)NC(=O)[C@@H](N)CCCNC(N)N)C(=O)N[C@@H](CCC(=O)O)C(=O)N[C@@H](CC(N)=O)C(=O)N[C@@H](CCC(N)=O)C(=O)N[C@@H](Cc1ccc(O[P+](O)(O)O)cc1)C(=O)N[C@@H](CO)C(=O)N[C@@H](Cc1ccccc1)C(=O)O (H-[Orn(CH(NH2)2)]AVENQ[X1]SF-OH)
- Kd (protein: CBL E3 ubiquitin protein ligase, PDB entry 1yvh): 43 nM (active)

Molecule: CC(C)[C@H](NC(=O)[C@@H](NC(=O)[C@@H](NC(=O)[C@H](CO)NC(=O)[C@H](Cc1ccc(O[P+](O)(O)O)cc1)NC(=O)[C@H](CCC(=O)O)NC(=O)[C@@H](NC(=O)[C@@H](NC(=O)[C@@H](N)CO)[C@@H](C)O)C(C)C)[C@@H](C)O)C(C)C)C(=O)N[C@@H](Cc1cnc[nH]1)C(=O)N[C@@H](CO)C(=O)O (H-STVE[X1]STVVHS-OH)
- Kd (protein: Suppressor of cytokine signaling 3(SOCS3), PDB entry 2hmh): 70 nM (active)

Molecule: H-ADLIAYFKAATKF-OH
- Kd (protein: T cell receptor (TCR), PDB entry 1r5w): 2900 nM (active)

Molecule: H-AAIFYLAG-OH
- Kd (protein: HIV-1 protease, PDB entry 2nxd): 2200 nM (active)

Molecule: H-AASFIDAKKMP-OH
- Kd (protein: coatomer alpha subunit, PDB entry 4j8g): 64500 nM (active)

Molecule: CC(C)C[C@H](NC(=O)[C@H](CC(C)C)NC(=O)[C@H](CCCCN)NC(=O)[C@H](CCCNC(N)N)NC(=O)[C@H](C)NC(=O)[C@@H]1CCCN1C(=O)[C@H](CC(=O)O)NC(=O)[C@H](Cc1ccc(O)cc1)NC(=O)[C@H](C)N)C(=O)O (H-AYDPA[Orn(CH(NH2)2)]KLL-OH)
- Kd (protein: ALIX Bro1-V domains (KK268, 269YY mutant), PDB entry 2xs8): 24500 nM (active)

Molecule: H-ADLIAYPKAATKF-OH
- Kd (protein: T cell receptor (TCR), PDB entry 1r5v): 33000 nM (active)

Molecule: H-TIYNTTLKY-NH2
- Kd (protein: anti-human cytomegalovirus antibody 8f9, PDB entry 3eyf): 94 nM (active)

Molecule: CC[C@H](C)[C@H](NC(=O)[C@@H](NC(=O)[C@H](CO)NC(=O)[C@@H](NC(=O)[C@H](CCCCNC(C)=O)NC(=O)[C@H](Cc1c[nH]c2ccccc12)NC(=O)[C@H](CCCN=C(N)N)NC(=O)[C@H](CO)NC(=O)[C@H](CC(N)=O)NC(=O)[C@H](C)N)[C@@H](C)O)[C@@H](C)CC)C(=O)O
- Kd (protein: Golgi-associated PDZ and coiled-coil motif-containing protein CAL PDZ (CALP) domain, PDB entry 4nmq): 32300 nM (active)

Molecule: CC[C@H](C)[C@H](NC(=O)[C@H](CCCCNC(=O)C(F)(F)F)NC(=O)[C@H](CO)NC(=O)[C@@H](NC(=O)[C@@H]1CCCN1C(=O)[C@H](Cc1c[nH]c2ccccc12)NC(=O)[C@@H](N)CCCN=C(N)N)[C@@H](C)O)C(=O)O (H-RWPTSK(Tfa)I-OH)
- Kd (protein: Golgi-associated PDZ and coiled-coil motif-containing protein CAL PDZ (CALP) domain, PDB entry 4nmt): 14100 nM (active)

Molecule: CC[C@H](C)[C@H](NC(=O)[C@H](Cc1c[nH]c2ccccc12)NC(=O)[C@H](CCC(=O)O)NC(=O)[C@H](CC(N)=O)NC(=O)[C@@H](N)CO)C(=O)N[C@@H](CCC(N)=O)C(=O)N1CCC[C@H]1C(=O)N[C@@H](CCCNC(N)N)C(=O)N[C@@H](CC(C)C)C(=O)N1CCC[C@H]1C(=O)N[C@H](C=O)CCC(N)=O (H-SNEWIQP[Orn(CH(NH2)2)]LPQ-aldehyde)
- Kd (protein: Ephrin type-B receptor 2, PDB entry 2qbx): 6000 nM (active)

Molecule: CC[C@H](C)[C@H](NC(=O)[C@@H](NC(=O)[C@H](CO)NC(=O)[C@@H](NC(=O)[C@@H]1CCCN1C(=O)[C@H](CCCCNC(C)=O)NC(=O)[C@H](CCCN=C(N)N)NC(=O)[C@H](CO)NC(=O)[C@H](CC(N)=O)NC(=O)[C@H](C)N)[C@@H](C)O)[C@@H](C)CC)C(=O)O
- Kd (protein: Golgi-associated PDZ and coiled-coil motif-containing protein CAL PDZ (CALP) domain, PDB entry 4nmr): 298000 nM (active)

Molecule: CC[C@H](C)[C@H](NC(=O)[C@@H](NC(=O)[C@H](CO)NC(=O)[C@@H](NC(=O)[C@@H]1CCCN1C(=O)[C@H](Cc1c[nH]c2ccccc12)NC(=O)[C@H](CCCNC(N)N)NC(=O)[C@H](CO)NC(=O)[C@H](CC(N)=O)NC(=O)[C@H](C)N)[C@@H](C)O)[C@@H](C)CC)C(=O)O
- Kd (protein: Golgi-associated PDZ and coiled-coil motif-containing protein, PDB entry 4e34): 970 nM (active)

Molecule: H-RWPTSK(Ac)I-OH
- Kd (protein: Golgi-associated PDZ and coiled-coil motif-containing protein CAL PDZ (CALP) domain, PDB entry 4nmo): 14900 nM (active)

Molecule: C[C@@H](O)[C@@H](C=O)[C@H]1CC(S)=C(C(=O)O)N1
- Kd (protein: Probable L,D-transpeptidase LdtA, PDB entry 4jmx): 62.1 nM (active)

Molecule: CC1=C(/C=C/C(C)=C/C=C/C(C)=C/CO)C(C)(C)CCC1
- Kd (protein: bovine beta-lactoglobulin, PDB entry 1gx8): 430 nM (active)

Molecule: C/C=C(C)/C=C/C=C(C)/C=C/C1=C(C)CCCC1(C)C
- Kd (protein: Cellular retinoic acid-binding protein 2 (R111K, R132L, Y134F, T54V, R59W mutation), PDB entry 4i9s): 162 nM (active)
- Kd (protein: Cellular retinoic acid-binding protein 2 (R111K, R132L, Y134F, T54V, R59W, A32W mutation), PDB entry 4i9r): 112 nM (active)
